About 83,000 compounds went through this panel and 20% of them were active in at least one assay; those are over-represented in the sample as a whole.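 Percent growth is the endpoint: 0 to 100 indicates growth inhibition (40 means 60% inhibition), 0 means no net growth, and negative values indicate cell death.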 Unmarked numbers belong to inactive results. Active and inactive are the calls of the source. How the source made its calls: active means growth percent below 10; inactive means the rest.
Tests used:
Assay in all cases: NCI-60 one-dose screen, 48 h (100 = growth as untreated, 0 = no growth, -100 = all killed)
Conditions in all cases: 10 µM unless noted
[1] = tested on: T-47D breast
[2] = tested on: BT-549 breast
[3] = tested on: MDA-MB-435 melanoma
[4] = tested on: SW-620 colon
[5] = tested on: MCF7 breast
[6] = tested on: HCT-116 colon
[7] = tested on: HCC-2998 colon
[8] = tested on: KM12 colon
[9] = tested on: MDA-MB-468 breast

Structure (SMILES)	growth [1]	growth [2]	growth [3]	growth [4]	growth [5]	growth [6]	growth [7]	growth [8]	growth [9]
NC(=O)c1ccc(-c2ccc3ncnc(N4CCc5cc(F)c(Cl)cc54)c3c2)cn1	28%	61.1%	95.9%	94.2%	37.7%	63.6%	89.7%	96.1%	-7.37% (active)
CN1CCN(CCS(=O)(=O)Nc2cc(-c3ccc4ncnc(Nc5ccc(F)c(Cl)c5)c4c3)cnc2Cl)CC1	-6.97% (active)	-53% (active)	0.425% (active)	36.2%	10.2%	27.8%	-8.06% (active)	46.4%	-75.1% (active)
Cc1ccc(C(=O)Nc2cccc(C(=O)NC(=S)Nc3ccc(S(N)(=O)=O)cc3)c2)cc1	47.6%	51.4%	72.5%	116%	57.2%	71.6%	95.8%	76.9%	58.7%
Nc1nn2c(-c3cc4cc(Br)ccc4oc3=O)ccnc2c1N=Nc1ccccc1	29.6%	-45.3% (active)	71.2%	50.7%	20%	3.34% (active)	30.2%	26.1%	46.2%
O=C(CSc1nnc(-c2ccc(-c3nc4ccccc4[nH]3)cc2)o1)Nc1ccc(Cl)cc1	23.8%	-0.131% (active)	18.4%	-50.5% (active)	7.43% (active)	7.32% (active)	59.6%	22.9%	54.8%
Cc1ccc(S(=O)(=O)N(CCn2ccnc2[N+](=O)[O-])CCn2ccnc2[N+](=O)[O-])cc1	100%	119%	98.7%	100%	100%	102%	114%	105%	96.4%
O=C1Nc2cc(-c3ccc(NS(=O)(=O)c4ccc(-c5ccccc5)cc4)cc3)ccc2/C1=C/c1ccc[nH]1	3.17% (active)	3.7% (active)	40.3%	8.95% (active)	-25.2% (active)	20.3%	50.8%	34.2%	-52.5% (active)
Cc1oc(-c2ccccc2)nc1CN[C@@H]1C[C@@H]2C[C@H]([C@H]1C)C2(C)C	0.388% (active)	39.3%	71.3%	22.8%	-4.81% (active)	9.06% (active)	-75.6% (active)	64.3%	-83.7% (active)
CC[C@]12C=CCN3CC[C@@]4(c5ccc(OC)cc5N(C)[C@H]4[C@@](O)(C(=O)OC)[C@@H]1OC(=O)CCC[P+](c1ccc(OC)cc1)(c1ccc(OC)cc1)c1ccc(OC)cc1)[C@@H]32	-61.4% (active)	-96.6% (active)	-76.9% (active)	-82.4% (active)	-83% (active)	-68.8% (active)	-89.7% (active)	-65.3% (active)	-92.1% (active)
CC1=NN(C2=NC(=O)C(CC(=O)Nc3ccccc3C(F)(F)F)S2)C(c2ccc(N(C)C)cc2)C1 (stereo not drawn)	48%	52.7%	-26.5% (active)	60.5%	23.4%	30.1%	66.2%	39%	3.34% (active)
O=C(Nc1nc2ccc([N+](=O)[O-])cc2s1)Nc1ccc(Cl)cc1Cl	20.7%	65.3%	60.3%	75.9%	36%	22.5%	69.4%	60.2%	29.1%
OC1CCC(Cn2c(C(F)(F)F)cc3c(Cl)ncnc32)CC1 (stereo not drawn)	82%	-37.7% (active)	8.29% (active)	38.8%	91%	1.57% (active)	-94% (active)	86.5%	9.1% (active)
C=CCSc1nnc(-c2ccc(-c3nc4ccc(Cl)cc4[nH]3)cc2)o1	68.4%	22.6%	-22.5% (active)	27.8%	25.1%	29.5%	83.4%	34.6%	28.6%
CCOC(=O)/C(F)=C/C1CC1C(c1ccccc1)c1ccccc1 (stereo not drawn)	70.7%	117%	84.8%	75.1%	80.7%	62%	102%	83.5%	36.2%
O=C(Cn1c(-c2ccccc2)nc2ccccc21)N=Nc1c(O)[nH]c2ccc(Cl)cc12	-29.8% (active)	-53% (active)	2.53% (active)	23%	9.49% (active)	-23.7% (active)	19.5%	32.2%	-18.9% (active)
COc1ccc(Nc2nnc(-c3c[nH]c4ccccc34)o2)cc1	71.9%	77.8%	81.9%	93%	58.6%	92.4%	108%	65.3%	-7.14% (active)
O=C1/C(=C/C=C/c2ccco2)SC(=S)N1CC(=S)C1C=CS(=O)(=O)C1 (stereo not drawn)	80.2%	88.1%	96.7%	76.9%	27.9%	83.4%	103%	89.4%	-16.5% (active)
CCCCC[C@@H]1C/C=C(\C)[C@@H](O)C(C)(C)C(=O)[C@@H](C)/C=C(\C)[C@@H]2C[C@H](O)C[C@](O)(CC(=O)O1)O2	13.5%	18.8%	24%	47.3%	7.53% (active)	43%	57.1%	44.6%	-21.2% (active)
O=C(CSc1nc2c(c(=O)[nH]1)CCCC2)Nc1ccccc1C(=O)O	105%	117%	109%	116%	85.9%	96.2%	123%	103%	100%
Cc1ccc(Cl)cc1NC(=O)N/C(N)=N/c1nc2ccccc2s1	32.4%	-7.19% (active)	-63.9% (active)	1.84% (active)	4.25% (active)	-51.9% (active)	-14.8% (active)	-28.7% (active)	-30.1% (active)
O=C1Nc2ccccc2/C1=C\c1ccc(OCC(=O)c2ccc(Br)cc2)cc1	46.9%	56.6%	70.5%	78.1%	27.4%	55.4%	85.1%	77.3%	52.4%
NNc1ncnc2sc3c(c12)CCN(Cc1ccccc1)C3	24.8%	55%	77.7%	46.6%	9.55% (active)	42.6%	52.1%	53.8%	13.2%
COc1cccc(-c2ccc(/C=N/NC(=O)c3[nH]c4ccc(Br)cc4c3-c3ccccc3)s2)c1	52.9%	-26.9% (active)	-51.3% (active)	20.4%	1.38% (active)	-27.5% (active)	5.11% (active)	-14.2% (active)	7.16% (active)
C[C@@H]1CN(c2ccc3ncc(C#Cc4cncc(C(=O)Nc5ccc(CN6CCN(C)CC6)c(C(F)(F)F)c5)c4)n3n2)C[C@@H](C)O1	-62.6% (active)	-75.4% (active)	-96.4% (active)	-84.2% (active)	-93.1% (active)	-23.5% (active)	-97% (active)	-66.6% (active)	-95.1% (active)
C=CCSc1nnc(-c2c(C)nc3sccn23)o1	79.4%	65.2%	101%	97%	70.8%	94%	110%	101%	5.74% (active)
COc1ccc2[nH]c(O)c(N=Nc3nc(-c4ccc(Cl)cc4)cs3)c2c1	-21.5% (active)	25.9%	33.2%	2.98% (active)	-19% (active)	-74.9% (active)	1.1% (active)	4.66% (active)	-60.8% (active)
N#Cc1ccc(C(=O)CSc2nc3c(c(Nc4ccc(S(N)(=O)=O)cc4)n2)CCC3)cc1	71.7%	83.3%	86.6%	47.8%	19.2%	15.7%	15.8%	64.2%	60.4%

— PubChem BioAssay (NCI)
